“And” between values parts separate entries of the source, which are not always exact repeats. Identical values can stand only once. Inconclusive results are not listed. A call without a number means that no potency is given here. The source made the active and inactive calls. Unless noted, calls come from the whole dose curve; as a rule, active = well fitted curve in the direction sought with a large enough effect; inconclusive = small, poorly fitted or top-dose-only effect, or another doubt; inactive = no such curve, though single readings can be large; an effect the other way counts as inactive or inconclusive.
What was measured:
[1] = qHTS of pediatric cancer cell lines to identify multiple opportunities for drug repurposing: Primary screen for TC32 cells (AID 1347089); details: TC32 Ewing sarcoma viability, CellTiter-Glo luminescence, 48 h; series mostly up to 45.8 µM; note: nearly all actives have a fitted effect of over 60% in size; note: potency is the fitted concentration of half-maximal effect
Method in brief: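 qHTS, TC32, 48 h drug treatment, CellTiter-Glo luminescence as a proxy for metabolically active cells; primary top concentration 46 µM (MIPE 11-pt, NPC 8-pt); confirmatory 11-pt.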

[2] = qHTS of pediatric cancer cell lines to identify multiple opportunities for drug repurposing: Primary screen for DAOY cells (AID 1347090); details: DAOY medulloblastoma viability, CellTiter-Glo luminescence, 48 h; series mostly up to 46 µM; note: nearly all actives have a fitted effect of over 55% in size; note: potency is the fitted concentration of half-maximal effect
Method in brief: (§1)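 Eight- or eleven-point concentration series, 48 h treatment at 37 degrees C in growth media; readout CellTiter-Glo luminescence. Potency and efficacy were taken from the concentration-response curves.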

[3] = qHTS of pediatric cancer cell lines to identify multiple opportunities for drug repurposing: Primary screen for A673 cells (AID 1347092); details: A673 Ewing sarcoma viability, CellTiter-Glo ATP luminescence, 48 h; series mostly up to 46 µM; note: nearly all actives have a fitted effect of over 45% in size; note: potency is the fitted concentration of half-maximal effect
Method in brief: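 Luminescence from CellTiter-Glo, taken after 15 min at room temperature, served as the proxy for metabolically active cells following 48 h treatment. Both potency and efficacy were taken from curves fitted to the titration data.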

[4] = qHTS of pediatric cancer cell lines to identify multiple opportunities for drug repurposing: Primary screen for SK-N-MC cells (AID 1347093); details: SK-N-MC viability, CellTiter-Glo luminescence, 48 h; series mostly up to 46 µM; note: potency is the fitted concentration of half-maximal effect
Method in brief: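 Metabolically active cells were quantified by ATP-dependent luminescence (CellTiter-Glo, 15 min at room temperature) following 48 h treatment. Cells had been plated at 500-1,000 per well and settled for 5 h beforehand.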

[5] = qHTS of pediatric cancer cell lines to identify multiple opportunities for drug repurposing: Primary screen for BT-37 cells (AID 1347094); details: BT-37 viability, CellTiter-Glo luminescence, 48 h; series mostly up to 57.3 µM; note: potency is the fitted concentration of half-maximal effect
Method in brief: (§2)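 Phenotypic viability qHTS, 48 h compound exposure, CellTiter-Glo luminescence read-out; multi-concentration dosing so that potency and efficacy derive directly from the primary screen's curves.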

[6] = qHTS of pediatric cancer cell lines to identify multiple opportunities for drug repurposing: Primary screen for NB-EBc1 cells (AID 1347095); details: NB-EBc1 neuroblastoma viability, CellTiter-Glo luminescence, 48 h; series mostly up to 46 µM; note: potency is the fitted concentration of half-maximal effect
Method in brief: as §2

[7] = qHTS of pediatric cancer cell lines to identify multiple opportunities for drug repurposing: Primary screen for U-2 OS cells (AID 1347096); details: U-2 OS viability, CellTiter-Glo luminescence, 48 h; series mostly up to 46 µM; note: nearly all actives have a fitted effect of over 50% in size; note: potency is the fitted concentration of half-maximal effect
Method in brief: (§3)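 Cells (500-1,000/well) in growth media were settled 5 h at 37 degrees C, then given compounds for 48 h. Viability was read as CellTiter-Glo luminescence. Primary runs used MIPE at 11 points (0.78 nM-46 µM) and NPC at 8 points (0.59 nM-46 µM); follow-ups used 11 points.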

[8] = qHTS of pediatric cancer cell lines to identify multiple opportunities for drug repurposing: Primary screen for Saos-2 cells (AID 1347097); details: Saos-2 viability, CellTiter-Glo ATP luminescence, 48 h; series mostly up to 46 µM; note: nearly all actives have a fitted effect of over 40% in size; note: potency is the fitted concentration of half-maximal effect
Method in brief: as §2

[9] = qHTS of pediatric cancer cell lines to identify multiple opportunities for drug repurposing: Primary screen for SK-N-SH cells (AID 1347098); details: SK-N-SH viability, CellTiter-Glo luminescence, 48 h; series mostly up to 57 µM; note: nearly all actives have a fitted effect of over 65% in size; note: potency is the fitted concentration of half-maximal effect
Method in brief: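 Cells (500-1,000/well) rested 5 h, then received compounds for 48 h; metabolically active cells were measured by CellTiter-Glo luminescence. Final concentrations spanned up to 46 µM (MIPE, 11-point) or 0.59 nM-46 µM (NPC, 8-point) in primary screens, 11-point in follow-ups.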

[10] = qHTS of pediatric cancer cell lines to identify multiple opportunities for drug repurposing: Primary screen for NB1643 cells (AID 1347099); details: NB1643 neuroblastoma viability, CellTiter-Glo luminescence, 48 h; series mostly up to 46 µM; note: nearly all actives have a fitted effect of over 50% in size; note: potency is the fitted concentration of half-maximal effect
Method in brief: as §2

[11] = NS1 protein of Zika virus - qHTS assay to identify small molecule inhibitors in human HEK 293 cells (AID 1347053); details: HEK293 ZIKV MR766 infection, NS1 TR-FRET, 24 h; series mostly up to 46.1 µM; note: nearly all actives have a fitted effect of over 55% in size; note: potency is the fitted concentration of half-maximal effect
Method in brief: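 In this cell-based screen, HEK 293 cultures received compound for one hour before Zika MR766 at MOI = 0.5. NS1 was quantified 24 hours later by TR-FRET, normalized to virus-free wells and infected wells.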

[12] = qHTS of pediatric cancer cell lines to identify multiple opportunities for drug repurposing: Primary screen for LAN-5 cells (AID 1347100); details: LAN-5 neuroblastoma viability, CellTiter-Glo luminescence, 48 h; series mostly up to 46 µM; note: potency is the fitted concentration of half-maximal effect
Method in brief: as §3

[13] = qHTS of pediatric cancer cell lines to identify multiple opportunities for drug repurposing: Primary screen for SJ-GBM2 cells (AID 1347091); details: SJ-GBM2 viability, CellTiter-Glo luminescence, 48 h; series mostly up to 46 µM; note: potency is the fitted concentration of half-maximal effect
Method in brief: as §1

[14] = molecular target: T1, Tyrosine-protein phosphatase non-receptor type substrate 1 (Homo sapiens) + Leukocyte surface antigen CD47 (Homo sapiens) (UniProt P78324+Q08722); test: CD47-SIRPalpha protein protein interaction - LANCE assay qHTS validation (AID 1347057; active = well fitted curve in the direction sought with a large enough effect in the signal ratio, with a control signal flat, not every such curve was filed as active; the % refers to the signal ratio); details: Recombinant CD47-His / biotin-SIRPalpha, TR-FRET ratio; series mostly up to 38.3 µM
T1 sequence (P78324 whole entry, looked up, the tested form may be a part): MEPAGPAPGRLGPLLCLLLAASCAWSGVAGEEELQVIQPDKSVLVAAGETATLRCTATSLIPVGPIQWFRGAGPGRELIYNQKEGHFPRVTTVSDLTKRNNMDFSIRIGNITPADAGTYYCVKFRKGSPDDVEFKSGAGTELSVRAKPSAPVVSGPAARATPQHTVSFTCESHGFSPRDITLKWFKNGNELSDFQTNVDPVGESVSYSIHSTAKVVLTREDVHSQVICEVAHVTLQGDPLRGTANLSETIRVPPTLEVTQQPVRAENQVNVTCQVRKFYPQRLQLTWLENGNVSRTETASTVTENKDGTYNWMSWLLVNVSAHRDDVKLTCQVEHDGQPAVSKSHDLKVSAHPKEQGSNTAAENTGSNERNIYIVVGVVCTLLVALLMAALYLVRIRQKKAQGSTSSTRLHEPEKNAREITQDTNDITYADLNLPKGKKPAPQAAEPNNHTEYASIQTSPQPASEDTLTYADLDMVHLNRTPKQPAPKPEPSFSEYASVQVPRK
T1 sequence (Q08722 whole entry, looked up, the tested form may be a part): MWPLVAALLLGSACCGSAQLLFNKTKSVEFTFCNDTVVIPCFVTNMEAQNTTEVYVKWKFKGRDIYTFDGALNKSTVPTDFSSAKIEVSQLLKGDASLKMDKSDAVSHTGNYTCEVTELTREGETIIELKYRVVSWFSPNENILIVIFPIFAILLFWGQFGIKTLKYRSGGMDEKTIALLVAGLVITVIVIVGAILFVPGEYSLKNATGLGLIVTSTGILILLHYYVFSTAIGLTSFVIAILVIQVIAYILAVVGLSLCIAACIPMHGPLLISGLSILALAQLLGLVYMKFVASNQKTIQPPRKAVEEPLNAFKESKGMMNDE
Method in brief: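 Inhibition of soluble CD47/SIRPalpha ectodomain association by titrated compounds, measured as 665/615 nm time-resolved FRET ratio after sequential 30 min room-temperature incubations.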

[15] = molecular target: T1, Tyrosine-protein phosphatase non-receptor type substrate 1 (Homo sapiens) + Leukocyte surface antigen CD47 (Homo sapiens); test: CD47-SIRPalpha protein protein interaction - Alpha assay qHTS validation (AID 1347059); details: AlphaScreen CD47-His/biotin-SIRPalpha binding, LOPAC; series mostly up to 38.3 µM;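 note: bead proximity luminescence from CD47 binding SIRPalpha after compound preincubation with SIRPalpha; potency is the fitted concentration of half-maximal effect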
Method in brief: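 In PBS (pH 7.4) with 0.05% IGEPAL CA-630, compound is preincubated with biotin-Avi-SIRPalpha ectodomain before His-CD47 ectodomain and affinity beads are added. Light-protected room-temperature incubations; AlphaScreen readout.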

[16] = molecular target: Parathyroid hormone/parathyroid hormone-related peptide receptor (Homo sapiens) (UniProt Q03431); test: qHTS for PTHR1 Agonists: Optimization Screen against the NCGC LOPAC library (AID 1347079); details: HEK293 GP2 PTHR1 GloSensor cAMP luminescence, 1 h; series mostly up to 57.1 µM;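 note: GloSensor cAMP luminescence in HEK-293 GP2 cells expressing human PTHR1 with IBMX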
Sequence of Parathyroid hormone/parathyroid hormone-related peptide receptor (Homo sapiens) (Q03431 whole entry, looked up): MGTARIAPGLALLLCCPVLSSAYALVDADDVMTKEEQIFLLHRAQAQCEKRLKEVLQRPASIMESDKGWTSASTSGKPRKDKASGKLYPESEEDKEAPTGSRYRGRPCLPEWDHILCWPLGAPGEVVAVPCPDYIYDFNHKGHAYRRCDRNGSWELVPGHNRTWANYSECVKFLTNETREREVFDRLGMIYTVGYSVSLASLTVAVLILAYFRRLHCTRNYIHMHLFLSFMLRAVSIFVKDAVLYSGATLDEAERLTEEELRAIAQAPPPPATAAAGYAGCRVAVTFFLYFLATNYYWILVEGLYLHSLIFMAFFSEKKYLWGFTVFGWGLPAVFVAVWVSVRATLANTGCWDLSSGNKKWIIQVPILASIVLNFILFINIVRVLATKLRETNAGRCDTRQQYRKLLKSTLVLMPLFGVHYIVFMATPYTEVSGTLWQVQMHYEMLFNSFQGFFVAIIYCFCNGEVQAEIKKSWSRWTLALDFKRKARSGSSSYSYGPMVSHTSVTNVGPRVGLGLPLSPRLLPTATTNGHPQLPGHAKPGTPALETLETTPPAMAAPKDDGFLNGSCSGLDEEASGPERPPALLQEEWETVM
Method in brief: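 Signal increase flags agonism. GP2 cells, derived from HEK-293, express human PTHR1 and a GloSensor cAMP construct.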

SMILES	Potency [1]	Potency [2]	Potency [3]	Potency [4]	Potency [5]	Potency [6]	Potency [7]	Potency [8]	Potency [9]	Potency [10]	Potency [11]	Potency [12]	Potency [13]	outcome [14]	Potency [15]	outcome [16]
O=C(NOCC1CC1)c1ccc(F)c(F)c1Nc1ccc(I)cc1Cl	inactive	21.1 µM (active) and 11.8 µM (active)	10.6 µM (active) and 9.35 µM (active)	16.8 µM (active) and 1.87 µM (active)	24.6 µM (active) and 21.7 µM (active)	15 µM (active) and 8.33 µM (active)	18.7 µM (active)	10.6 µM (active) and 16.6 µM (active)	19.4 µM (active)	16.6 µM (active)	–	–	–	–	–	–
Nc1ncn([C@H]2C[C@H](O)[C@@H](CO)O2)c(=O)n1	–	inactive	–	inactive	inactive	inactive	–	inactive	inactive	inactive	inactive	inactive	–	–	–	–
Nc1nc(Cl)nc2c1ncn2[C@H]1C[C@H](O)[C@@H](CO)O1	–	–	2.96 µM (active)	18.7 µM (active)	0.273 µM (active)	–	inactive	inactive	–	1.05 µM (active)	–	–	–	–	–	–
Nc1cc(C(Cl)=C(Cl)Cl)c(S(N)(=O)=O)cc1S(N)(=O)=O	–	inactive	inactive	inactive	inactive	inactive	inactive	inactive	inactive	inactive	inactive	–	inactive	–	–	–
C=C(c1ccc(C(=O)O)cc1)c1cc2c(cc1C)C(C)(C)CCC2(C)C	inactive	–	inactive	2.11 µM (active)	inactive	–	inactive	inactive	inactive	inactive	inactive	–	26.6 µM (active)	–	–	–
O=C(O)CCNC(=O)c1ccc(N=Nc2ccc(O)c(C(=O)O)c2)cc1	–	inactive	–	–	inactive	inactive	inactive	inactive	–	inactive	inactive	inactive	–	–	–	–
Cc1cc(=O)c2c(O)c3c(O)cc(=O)c4c3c3c(cc(O)c1c23)C(C)(C)C=4O	–	1.16 µM (active) and 18.7 µM (active)	–	1.3 µM (active) and 1.48 µM (active)	1.69 µM (active) and 6.85 µM (active)	5.8 µM (active) and 418 nM (active)	–	1.46 µM (active) and 2.09 µM (active)	inactive	1.16 µM (active) and 2.35 µM (active)	inactive	2.59 µM (active) and 5.26 µM (active)	–	–	–	–
O=C(NCC1CCCCN1)c1cc(OCC(F)(F)F)ccc1OCC(F)(F)F (stereo not given)	inactive	–	–	–	–	–	inactive	–	–	–	inactive	–	–	–	–	–
CCCOc1ccc2nc(NC(=O)OC)[nH]c2c1	–	66.8 nM (active) and 14.8 nM (active)	–	0.0422 µM (active)	123 nM (active) and 27.3 nM (active)	1 nM (active)	–	0.0299 µM (active)	inactive	–	0.0469 µM (active)	–	–	–	–	–
C[Se]CCC(N)C(=O)O (stereo not given)	–	inactive	inactive	54 µM (active)	inactive	–	inactive	inactive	inactive	–	inactive	inactive	inactive	–	–	–
COc1cc(Nc2c(C#N)cnc3cc(OCCCN4CCN(C)CC4)c(OC)cc23)c(Cl)cc1Cl	23.6 µM (active)	13.3 µM (active) and 23.5 µM (active)	10.6 µM (active) and 11.8 µM (active)	2.11 µM (active) and 1.87 µM (active)	17.4 µM (active)	inactive	21.1 µM (active)	8.33 µM (active)	6.12 µM (active)	–	–	–	23.7 µM (active)	–	–	–
Cc1ccc(Nc2nccc(N(C)c3ccc4c(C)n(C)nc4c3)n2)cc1S(N)(=O)=O	inactive	–	inactive	8.41 µM (active) and 16.6 µM (active)	–	–	–	–	–	inactive	inactive	–	14.8 µM (active)	–	–	–
CC(C)[N+]1(C)[C@@H]2CC[C@H]1CC(OC(=O)C(CO)c1ccccc1)C2 (stereo not given in full)	inactive	–	9.35 µM (active)	9.35 µM (active)	inactive	inactive	inactive	inactive	inactive	11.8 µM (active)	inactive	inactive	inactive	–	–	–
Cc1cccc(CN2CCN(C(c3ccccc3)c3ccc(Cl)cc3)CC2)c1 (stereo not given)	–	–	18.7 µM (active)	11.9 µM (active) and 18.7 µM (active)	–	–	inactive	–	inactive	–	inactive	inactive	inactive	–	–	–
O=c1oc2cc(O)ccc2s1	–	inactive	9.35 µM (active)	23.5 µM (active)	inactive	–	inactive	–	inactive	–	inactive	inactive	inactive	–	–	–
O=Nc1c(-c2c(O)[nH]c3cc(Br)ccc23)[nH]c2ccccc12	inactive	11.8 µM (active)	–	2.09 µM (active)	19.3 µM (active)	8330 nM (active)	–	14.8 µM (active)	17.1 µM (active)	9.35 µM (active)	–	18.7 µM (active)	5.9 µM (active)	inactive	1.31 µM (active)	inactive

Reference: PubChem BioAssay (NCATS)
